From PubChem BioAssay (NCATS) come the findings set out here.

In assay [1] the target is Lysosomal acid glucosylceramidase (Homo sapiens) (UniProt P04062). Kind of assay: Glucocerebrosidase-p2 (AID 348; in the data active = potency below about 10 µM; also: potency is read from the fitted curve at half-maximal effect). To be noted: purified GBA, blue fluorogenic substrate, 40 min. The essentials:
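Normal human glucocerebrosidase (0.2 nM) with blue fluorogenic substrate (80 uM final) in citrate/phosphate pH 5.9 with 10mM sodium taurocholate, 0.01% tween-20; 40 min RT, NaOH/glycine stop; fluorescence Ex 365/Em 440; AC50 from a titration from 0.6 nM upwards.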

Assay [2] in a line: AP1 Signaling Pathway (AID 357; active = well fitted curve in either direction with a large enough effect, not every such curve was filed as active;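 also: ME-180 reporter cells stimulated with EGF at its EC50 level; % is scaled to controls: 0 for no effect and ±100 for the full control effect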). The conditions noted are these: ME-180 AP-1-bla reporter, EGF-induced, beta-lactamase ratio, 5 h; at 7.69 µM (top of the series) unless noted. The essentials:
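AP-1-bla ME-180 cells, Opti-MEM + 0.5% dialyzed FBS, plated overnight 37 °C. Cpd titration + EC50 EGF, 5 h 37 °C. CCF4 2.5 h RT; ex 405, em 460/530 ratio → %activity, AC50.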

Assay [3] addresses Cytochrome P450 1A2 (Homo sapiens) (UniProt P05177). Kind of assay: p450-cyp1a2 (AID 410; calls by dose curve; also: potency is read from the fitted curve at half-maximal effect). The conditions noted are these: recombinant CYP1A2, luciferin-ME demethylation, luminescence; series mostly up to 57 µM. The essentials:
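20nM CYP1A2, 100uM Luciferin-ME (=Km), 100mM KPO4; cpd 10 min RT; +NADPH regen, 60 min RT; stop/detect 20 min; luminescence. Normalized to furafylline 57 uM = full inhibition.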

Assay [4] in a line: Stat Signaling Pathway (AID 446; active = well fitted curve in either direction with a large enough effect, not every such curve was filed as active;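 also: ME-180 cervical cancer cells given 40 pM IL-6 alongside compound; SIE-controlled beta-lactamase reporter measured as 460/530 nm FRET emission ratio; % is scaled to controls: 0 for no effect and ±100 for the full control effect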). The conditions noted are these: ME-180 SIE beta-lactamase reporter, IL-6 stimulated, 5 h; at 7.69 µM (top of the series) unless noted. The essentials:
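Emission at 460 and 530 nm (excitation 405 nm) reports SIE-controlled beta-lactamase in ME-180 cells. Cells received compound with 40 pM IL-6 for 5 hrs at 37 C; data scaled between 300 pM IL-6 and 125 nM JAK-inhibitor controls.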

In assay [5] the target is Glucocorticoid receptor (Homo sapiens) (UniProt P04150). As to the kind of experiment: GR-GFP Redistribution (AID 450;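 active = compounds whose dose series gives a full or clear partial fitted curve of increased nuclear translocation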; also: potency is read from the fitted curve at half-maximal effect). The conditions noted are these: U2OS GR-GFP nuclear translocation, laser cytometry, 2 h.
Assay [6] has the same target. As to the kind of experiment: GR-EFC Redistribution (AID 451; calls by dose curve; also: potency is read from the fitted curve at half-maximal effect). The conditions noted are these: CHO-K1 GR-EFC translocation, beta-gal luminescence, 2 h. The essentials: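 CHO-K1 cells stably expressing nuclear-localized β-gal enzyme acceptor and GR fused C-terminally to the enzyme donor fragment; ligand-driven nuclear translocation restores β-gal by complementation. Compounds titrated up to 46 uM final, 2 h at 37 °C; luminescence read.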

Assay [7] deals with Mitogen-activated protein kinase 10 (Mus musculus) (UniProt Q61831). As to the kind of experiment: JNK3 AlphaScreen Assay (AID 530; active = well fitted curve in either direction with a large enough effect, not every such curve was filed as active;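 also: kinase came from lysate of stimulated human HepG2 cells; % is scaled to controls: 0 for no effect and ±100 for the full control effect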). To be noted: JNK3 lysate, c-Jun phosphorylation; series mostly up to 57.1 µM. The essentials: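 Biotinylated GST-cJun(1-79) served as substrate for JNK3 in HepG2 lysates stimulated with IL-1beta and TNF-alpha. ATP was 10 uM final, pH 7.6. Ser73 phosphorylation was quantified by AlphaScreen (680 nm excitation).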

Assay [8] concerns the target Cytochrome P450 3A4 (Homo sapiens) (UniProt P08684). As to the kind of experiment: qHTS Assay for Inhibitors and Substrates of Cytochrome P450 3A4 (AID 884). Also: potency is read from the fitted curve at half-maximal effect; nearly all actives have a fitted effect of over 50% in size. The conditions noted are these: recombinant CYP3A4, Luciferin-PPXE luminescence; series mostly up to 57.1 µM. The essentials: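 Luminescent readout of luciferin produced by CYP3A4 (20 nM) dealkylation of Luciferin-PPXE, 25 uM (its KM). NADPH-driven reaction ran 60 min at RT after 10 min compound preincubation; data scaled to 57 uM ketoconazole as 100% inhibition.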
For orientation: In qHTS, concentration-response curves come from the screen itself.

Assay [9] has the same target. Kind of assay: qHTS Assay for Activators of Cytochrome P450 3A4 (AID 885). Also: nearly all actives have a fitted effect of over 65% in size. The conditions noted are these: recombinant CYP3A4, Luciferin-PPXE luminescence, 60 min; series mostly up to 57.1 µM. The essentials:
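Activators are scored by enhanced luminescence from CYP3A4 conversion of luciferin-PPXE (25uM, equal to KM) to luciferin, after 60 min at RT with an NADPH-regenerating system.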

In assay [10] the target is Cytochrome P450 2C19 (Homo sapiens) (UniProt P33261). As to the kind of experiment: qHTS Assay for Inhibitors and Substrates of Cytochrome P450 2C19 (AID 899). Also: potency is read from the fitted curve at half-maximal effect; nearly all actives have a fitted effect of over 60% in size. The conditions noted are these: recombinant CYP2C19, luciferin-H EGE luminescence; series mostly up to 57.1 µM. The essentials:
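Human CYP2C19 (5nM) with Luciferin-H EGE at 10uM (its KM) in 50mM KPO4 was preincubated with compound for 10 min at 37C. NADPH regeneration started a 60 min 37C reaction. Luciferin was read by luminescence, normalized to 57uM ketoconazole.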

For assay [11], the target named is Dual specificity protein kinase CLK4 (Homo sapiens) (UniProt Q9HAZ1). Kind of assay: qHTS Assay for Inhibitors of CDC-like Kinase 4 (ADP-FP Assay) (AID 1795). Also: % is scaled to controls: 0 for no effect and ±100 for the full control effect; nearly all actives have a fitted effect of over 60% in size. To be noted: Transcreener ADP fluorescence polarization; series mostly up to 50 µM. The essentials:
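Recombinant human Clk4 (6.25 nM) phosphorylated RS repeat peptide (100 uM) with 1 uM ATP in Tris pH 7.5/MgCl2/EGTA/DTT/Triton buffer for one hour. ADP was quantified by Transcreener competitive fluorescence polarization against an ADP calibration curve.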

Assay [12] has as its target Ubiquitin carboxyl-terminal hydrolase 1 (Homo sapiens) (UniProt O94782). As to the kind of experiment: Inhibitors of USP1/UAF1: Pilot qHTS (AID 504865).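 Also: rhodamine fluorescence freed from ubiquitin-rhodamine substrate followed over time; top concentration of the series differs between compounds; % is scaled to controls: 0 for no effect and ±100 for the full control effect; nearly all actives have a fitted effect of over 35% in size.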 To be noted: purified USP1/UAF1, Ub-rhodamine cleavage fluorescence; series mostly up to 54.9 µM. The essentials:
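USP1/UAF1 complex (1nM) preincubated with compound 15 min at room temperature, then Ub-Rho substrate (150nM final) added. Fluorescence read kinetically at 480/540 nm, 6 reads every 60 seconds. Buffer: 50mM HEPES pH 7.8, 0.5mM EDTA, 0.1 mg/ml BSA, 1mM TCEP, 0.01% Tween-20.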

Assay [13] is described as follows: Primary qHTS for small molecule stabilizers of the endoplasmic reticulum resident proteome: Secreted ER Calcium Modulated Protein (SERCaMP) assay (AID 1508630). Also: % is scaled to controls: 0 for no effect and ±100 for the full control effect. The conditions noted are these: SH-SY5Y GLuc-SERCaMP (Gaussia luciferase released on ER calcium loss) secretion, thapsigargin, luminescence; series mostly up to 38.4 µM. The essentials:
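The SH-SY5Y reporter protocol was run at 3 concentrations up to 38.3 uM (primary) or 11 concentrations (follow-up): 16 h compound, 100 nM thapsigargin for 4 h, then extracellular luciferase luminescence.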

Assay [14] is described as follows: NFAT Signaling Pathway (AID 444; active = well fitted curve in either direction with a large enough effect, not every such curve was filed as active). To be noted: Jurkat NFAT-bla M1, carbachol, beta-lactamase ratio, 5 h; at 7.69 µM (top of the series) unless noted. The essentials: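 Jurkat cells carrying an NFAT-driven β-lactamase reporter and co-transfected muscarinic M1 receptor were treated with compound plus carbachol (1 uM final, an EC50 level) for 5 h at 37 °C. CCF4 loading followed for 1 h at RT; 460/530 nm ratio gave %activity.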

The target in assay [15] is 3',5'-cyclic-AMP phosphodiesterase 4B (Homo sapiens) (UniProt Q07343). Kind of assay: qHTS Assay for Inhibitors of PDE-IV (AID 607; active = well fitted activation curve with a large enough effect in the main read-out, with a control signal flat, not every such curve was filed as active; also: % of control where 0% means no effect). To be noted: HEK293 ACTOne CNG channel cells, membrane potential fluorescence; series mostly up to 22.9 µM. The essentials: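 The readout is membrane depolarisation from a cAMP-sensing CNG channel, detected with a potential dye at ex 535/em 590. Cells were HEK293-derived (endogenous PDE-IV) at 1000 cells/well, titrated up to 22.9 uM final.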

Assay [16] can be described thus: qHTS Assay for Identification of Small Molecule Agonists for Hypoxia Response Element Signaling Pathway (AID 914; active = well fitted activation curve with a large enough effect in the signal ratio, with a control signal flat, not every such curve was filed as active; the % refers to the signal ratio; also: % of control where 0% means no effect). To be noted: ME-180 (cervical carcinoma) HRE-bla reporter, beta-lactamase ratio, CoCl2, 17 h; activation: stronger effect = higher value. The essentials:
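HRE-bla ME-180 cells, overnight plating in Opti-MEM with 0.5% dialyzed FBS; cpd titration + EC50 CoCl2, 17 h, 37 degrees Celsius; CCF4 2.5 h RT; 460/530 nm ratio; AC50.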

Values without a mark were called inactive. Results filed as inconclusive are left out. The source made the active and inactive calls. Unless noted, calls follow the shape of the dose curve; as a rule, active = well fitted curve in the direction sought with a large enough effect; inconclusive = small, poorly fitted or top-dose-only effect, or another doubt; inactive = no such curve, though single readings can be large; an effect the other way counts as inactive or inconclusive. Some results are limits rather than exact numbers.

Chain of Lysosomal acid glucosylceramidase (Homo sapiens) (P04062 whole entry, looked up): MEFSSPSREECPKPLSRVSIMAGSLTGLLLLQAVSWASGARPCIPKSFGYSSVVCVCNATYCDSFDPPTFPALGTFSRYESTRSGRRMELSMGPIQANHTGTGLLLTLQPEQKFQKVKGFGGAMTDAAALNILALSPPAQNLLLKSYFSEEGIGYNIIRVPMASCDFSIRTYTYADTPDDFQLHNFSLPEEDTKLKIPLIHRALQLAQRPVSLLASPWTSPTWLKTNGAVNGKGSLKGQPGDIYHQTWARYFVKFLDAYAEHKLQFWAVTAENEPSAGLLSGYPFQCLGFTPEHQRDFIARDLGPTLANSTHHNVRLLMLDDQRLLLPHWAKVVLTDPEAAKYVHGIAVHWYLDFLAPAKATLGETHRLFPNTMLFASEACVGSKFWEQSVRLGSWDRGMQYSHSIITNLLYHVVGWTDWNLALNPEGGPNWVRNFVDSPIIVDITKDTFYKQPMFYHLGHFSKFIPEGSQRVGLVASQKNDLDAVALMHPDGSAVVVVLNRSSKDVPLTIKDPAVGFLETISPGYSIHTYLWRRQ
Chain of Cytochrome P450 1A2 (Homo sapiens) (P05177 whole entry, looked up): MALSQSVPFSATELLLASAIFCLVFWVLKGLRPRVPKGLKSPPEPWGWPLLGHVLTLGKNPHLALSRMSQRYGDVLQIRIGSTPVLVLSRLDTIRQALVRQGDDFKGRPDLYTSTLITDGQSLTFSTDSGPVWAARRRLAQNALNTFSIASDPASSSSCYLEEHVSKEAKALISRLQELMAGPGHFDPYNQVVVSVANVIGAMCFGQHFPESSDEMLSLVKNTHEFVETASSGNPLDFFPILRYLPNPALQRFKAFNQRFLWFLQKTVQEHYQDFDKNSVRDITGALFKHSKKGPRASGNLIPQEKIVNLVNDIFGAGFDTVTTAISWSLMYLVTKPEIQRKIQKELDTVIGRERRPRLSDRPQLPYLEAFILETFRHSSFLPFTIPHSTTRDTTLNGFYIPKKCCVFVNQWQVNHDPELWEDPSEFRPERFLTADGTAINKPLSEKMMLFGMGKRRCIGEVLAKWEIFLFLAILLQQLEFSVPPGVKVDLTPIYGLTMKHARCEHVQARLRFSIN
Chain of Cytochrome P450 3A4 (Homo sapiens) (P08684 whole entry, looked up): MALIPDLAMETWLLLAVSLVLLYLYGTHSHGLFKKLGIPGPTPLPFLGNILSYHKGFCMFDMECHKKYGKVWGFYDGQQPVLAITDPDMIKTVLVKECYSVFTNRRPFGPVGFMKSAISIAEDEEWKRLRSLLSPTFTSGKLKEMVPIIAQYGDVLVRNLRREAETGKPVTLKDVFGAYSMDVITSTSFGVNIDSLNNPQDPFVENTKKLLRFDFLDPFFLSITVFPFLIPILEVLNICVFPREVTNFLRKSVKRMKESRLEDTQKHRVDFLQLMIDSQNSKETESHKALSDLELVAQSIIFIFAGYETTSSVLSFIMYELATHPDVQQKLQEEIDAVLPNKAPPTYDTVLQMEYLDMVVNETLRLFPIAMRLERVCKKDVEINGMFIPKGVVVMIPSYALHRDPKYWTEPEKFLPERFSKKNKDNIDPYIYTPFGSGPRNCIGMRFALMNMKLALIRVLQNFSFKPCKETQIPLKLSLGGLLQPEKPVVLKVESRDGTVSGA
Chain of Dual specificity protein kinase CLK4 (Homo sapiens) (Q9HAZ1 whole entry, looked up): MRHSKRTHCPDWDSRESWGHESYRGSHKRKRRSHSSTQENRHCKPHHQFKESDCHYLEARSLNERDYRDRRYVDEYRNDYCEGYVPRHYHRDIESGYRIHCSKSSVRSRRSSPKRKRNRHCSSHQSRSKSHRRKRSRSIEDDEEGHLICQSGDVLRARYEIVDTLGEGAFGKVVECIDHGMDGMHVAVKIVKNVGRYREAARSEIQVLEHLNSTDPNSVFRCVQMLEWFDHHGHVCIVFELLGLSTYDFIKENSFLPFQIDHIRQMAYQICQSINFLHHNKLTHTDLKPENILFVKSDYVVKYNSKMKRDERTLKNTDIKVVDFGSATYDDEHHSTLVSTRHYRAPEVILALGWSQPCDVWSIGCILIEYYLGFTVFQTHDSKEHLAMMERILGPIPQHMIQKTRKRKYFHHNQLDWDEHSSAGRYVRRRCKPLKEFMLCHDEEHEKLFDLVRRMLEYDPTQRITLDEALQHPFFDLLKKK
Chain of Glucocorticoid receptor (Homo sapiens) (P04150 whole entry, looked up, the tested form may be a part): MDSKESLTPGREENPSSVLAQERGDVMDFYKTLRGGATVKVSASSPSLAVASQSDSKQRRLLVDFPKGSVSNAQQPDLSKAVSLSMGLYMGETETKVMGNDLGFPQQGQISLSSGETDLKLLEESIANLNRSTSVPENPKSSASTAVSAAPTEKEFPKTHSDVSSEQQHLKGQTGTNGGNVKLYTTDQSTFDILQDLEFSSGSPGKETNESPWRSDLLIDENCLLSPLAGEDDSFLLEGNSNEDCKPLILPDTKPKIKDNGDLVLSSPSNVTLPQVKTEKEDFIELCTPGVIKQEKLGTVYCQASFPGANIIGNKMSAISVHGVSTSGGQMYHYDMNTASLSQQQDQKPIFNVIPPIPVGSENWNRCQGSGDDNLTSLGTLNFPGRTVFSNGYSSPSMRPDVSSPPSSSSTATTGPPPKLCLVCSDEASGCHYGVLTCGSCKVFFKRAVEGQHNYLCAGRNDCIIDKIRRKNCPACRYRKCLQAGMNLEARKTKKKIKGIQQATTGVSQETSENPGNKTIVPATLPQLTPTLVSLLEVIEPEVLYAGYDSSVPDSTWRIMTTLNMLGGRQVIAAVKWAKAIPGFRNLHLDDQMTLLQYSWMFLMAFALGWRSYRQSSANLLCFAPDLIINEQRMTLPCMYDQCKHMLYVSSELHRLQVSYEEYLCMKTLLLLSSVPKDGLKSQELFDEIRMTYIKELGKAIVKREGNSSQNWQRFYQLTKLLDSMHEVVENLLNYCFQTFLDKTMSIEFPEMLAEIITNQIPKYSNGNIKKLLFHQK
Chain of 3',5'-cyclic-AMP phosphodiesterase 4B (Homo sapiens) (Q07343 whole entry, looked up): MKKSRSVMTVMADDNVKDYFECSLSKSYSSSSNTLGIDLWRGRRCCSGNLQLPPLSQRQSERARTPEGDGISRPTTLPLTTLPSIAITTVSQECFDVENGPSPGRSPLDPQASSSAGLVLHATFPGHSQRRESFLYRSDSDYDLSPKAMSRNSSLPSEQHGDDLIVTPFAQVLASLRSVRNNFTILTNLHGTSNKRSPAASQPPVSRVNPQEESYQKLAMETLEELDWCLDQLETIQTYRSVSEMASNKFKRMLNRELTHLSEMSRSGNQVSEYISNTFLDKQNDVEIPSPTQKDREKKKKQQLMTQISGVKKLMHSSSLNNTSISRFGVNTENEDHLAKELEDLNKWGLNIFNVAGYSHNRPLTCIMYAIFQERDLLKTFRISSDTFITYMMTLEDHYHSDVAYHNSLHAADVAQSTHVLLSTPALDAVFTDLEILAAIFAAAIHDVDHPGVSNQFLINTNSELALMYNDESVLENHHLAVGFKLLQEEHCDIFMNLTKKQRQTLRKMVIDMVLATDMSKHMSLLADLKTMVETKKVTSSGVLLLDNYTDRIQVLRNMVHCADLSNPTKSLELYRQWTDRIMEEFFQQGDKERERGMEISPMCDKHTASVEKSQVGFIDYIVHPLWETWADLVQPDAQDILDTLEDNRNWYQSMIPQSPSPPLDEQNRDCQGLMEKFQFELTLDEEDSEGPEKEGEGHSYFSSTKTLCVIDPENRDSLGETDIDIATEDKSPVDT
Chain of Cytochrome P450 2C19 (Homo sapiens) (P33261 whole entry, looked up): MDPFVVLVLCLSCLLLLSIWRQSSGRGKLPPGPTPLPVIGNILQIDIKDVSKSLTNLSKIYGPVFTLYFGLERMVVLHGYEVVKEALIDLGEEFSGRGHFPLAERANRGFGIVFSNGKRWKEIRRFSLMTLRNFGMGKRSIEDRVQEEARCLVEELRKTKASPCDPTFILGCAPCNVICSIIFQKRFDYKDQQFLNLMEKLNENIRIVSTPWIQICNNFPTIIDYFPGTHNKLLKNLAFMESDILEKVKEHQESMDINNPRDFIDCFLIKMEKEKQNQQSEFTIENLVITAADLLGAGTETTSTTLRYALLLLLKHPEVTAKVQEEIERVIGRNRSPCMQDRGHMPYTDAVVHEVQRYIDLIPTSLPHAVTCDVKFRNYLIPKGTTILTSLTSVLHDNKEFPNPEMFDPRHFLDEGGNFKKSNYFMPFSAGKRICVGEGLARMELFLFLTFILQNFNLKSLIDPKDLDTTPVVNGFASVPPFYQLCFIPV
Chain of Ubiquitin carboxyl-terminal hydrolase 1 (Homo sapiens) (O94782 whole entry, looked up): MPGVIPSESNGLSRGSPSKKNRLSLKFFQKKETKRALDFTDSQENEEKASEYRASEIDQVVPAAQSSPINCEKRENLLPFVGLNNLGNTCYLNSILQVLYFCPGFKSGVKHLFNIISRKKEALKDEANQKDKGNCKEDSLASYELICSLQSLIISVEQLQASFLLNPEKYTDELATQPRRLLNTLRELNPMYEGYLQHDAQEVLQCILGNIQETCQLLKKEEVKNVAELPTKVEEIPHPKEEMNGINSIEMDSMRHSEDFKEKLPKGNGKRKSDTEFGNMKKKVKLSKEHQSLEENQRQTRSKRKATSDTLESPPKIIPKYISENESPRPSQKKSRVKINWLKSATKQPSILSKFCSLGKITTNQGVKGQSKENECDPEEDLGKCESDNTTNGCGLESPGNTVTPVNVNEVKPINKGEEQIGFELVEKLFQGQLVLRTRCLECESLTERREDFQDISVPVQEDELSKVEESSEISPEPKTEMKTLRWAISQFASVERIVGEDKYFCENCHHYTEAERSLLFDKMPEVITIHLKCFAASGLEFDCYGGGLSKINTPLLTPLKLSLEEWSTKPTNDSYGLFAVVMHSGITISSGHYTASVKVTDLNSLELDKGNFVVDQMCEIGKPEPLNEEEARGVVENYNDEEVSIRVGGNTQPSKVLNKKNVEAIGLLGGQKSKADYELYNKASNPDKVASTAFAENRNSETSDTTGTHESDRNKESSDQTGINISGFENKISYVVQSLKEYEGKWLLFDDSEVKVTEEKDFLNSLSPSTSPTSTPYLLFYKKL

Consider `CN(Cc1ccco1)c1nc(-c2ccc3c(c2)OCO3)nc2ccccc12`, for which the Potency is over 11.4 µM in [1]; 0.501 µM (active) in assay [3]; over 46 µM in assay [5]; over 46 µM in assay [6]; 1.58 µM (active) in assay [8]; 7.94 µM (active) in [10]. For the same compound, the activity change, negative = inhibition in assay [2] is 17%. Moreover, the activity, negative = inhibition in [4] was 1.32%. For the same compound, the Potency result in assay [7], in [9], in assay [11] and in assay [12] was “inactive” each time. The result in [13] was inactive.
For `COc1ccc2[nH]cc(CCNc3ccnc(-c4ccccc4C)n3)c2c1`, the Potency is 0.316 µM (active) in [3]; over 46 µM in assay [5]; over 46 µM in [6]; 3.16 µM (active) in [8]; 2.51 µM (active) in assay [10]. Moreover, the activity change, negative = inhibition in assay [14] was 8.54%. The activity, negative = inhibition in assay [4] was -1.84%. In addition, the Potency entry in [7], in assay [15], in assay [9], in [11] and in [12] was “inactive” throughout. In addition, in assay [13], the result was inactive.
For the compound `CC(=O)NCCNc1nc(-c2cccc(NS(C)(=O)=O)c2)nc2ccccc12`, the Potency in assay [1] is over 11.4 µM; in assay [3], 15.8 µM (active); in assay [5], over 46 µM; in [6] it was over 46 µM. Further, the activity change, negative = inhibition in assay [14] was -1.12%. Besides, the activity, negative = inhibition in [4] is -3.86%. The Potency result in assay [7], in [15], in [9], in assay [11] and in assay [12] was “inactive” in each case. For the same compound, the outcome in [13] was inactive.
Take `CCNc1ncc2nc(C)c(=O)n(CCOC)c2n1`: the Potency was over 11.4 µM in [1], over 9.22 µM in assay [5] and over 46 µM in assay [6]. The activity change, negative = inhibition is -1.39% in [2] and 13.7% in [14]. The activity, negative = inhibition in [4] is -7.84%. Also, the Potency result in [7], in [15], in [11] and in assay [12] was “inactive” throughout. Besides, the result in assay [13] was inactive.
With `CN(C)c1ccc(-c2cncnc2NCc2cccnc2)cc1`, the Potency in assay [1] was over 11.4 µM; in [5], over 46 µM; in assay [6] it was over 46 µM; in assay [8], 0.631 µM (active); in assay [10], 0.0316 µM (active). The activity change, negative = inhibition in [2] was -12.4%; in assay [14], 8.27%. Further, in [4], the activity, negative = inhibition was -10%. Also, the Potency result in [7], in [15], in assay [9], in assay [11] and in [12] was “inactive” throughout. For the same compound, the activation in [16] was 1.46%. For the same compound, in [13], the result was inactive.
In the case of `CN(C)C(=O)c1ccc(-c2cncnc2-n2ccnc2)cc1`, the Potency in assay [1] is over 11.4 µM; in assay [3], 20 µM (active); in [5], over 46 µM; in assay [6], over 46 µM. The activity change, negative = inhibition in assay [14] is 13%. Moreover, the activity, negative = inhibition in assay [4] was 3.39%. Besides, the Potency result in assay [7], in assay [15], in assay [9], in [11] and in assay [12] was “inactive” in each case. Moreover, the outcome in assay [13] was inactive.
